# Reference: ChEMBL document CHEMBL3988442, “University of Dundee, Small-Polar-MMV Screening Library” (2021)
# The whole screen tested about 48,000 compounds, of which about 13,000 (27%) showed an effect of 50% or more. This is one part of the list.
# System: Wolbachia pipientis
# Test: Anti-Wolbachia Cell-Based Screen
# Format: functional
# Set-up: scale not given: in the data most compounds retested in dose-response had high values
# Details: 5 µM
row,SMILES,Percent Effect [%]
1,O=C(c1ccco1)N1C[C@H]2CCCN(C(=O)c3ccsc3)[C@H]2C1,-8.905
2,C/C(=C/c1ccccc1)CNCc1cccc(C(N)=O)c1,-6.417
3,C[C@@H](O)CNc1c(NCc2ccco2)c(=O)c1=O,100.7
4,CC(C)CN1CCC(N2CCC(C(=O)N(C)C)CC2)CC1.O=C(O)C(F)(F)F.O=C(O)C(F)(F)F,126.3
5,Cn1nnc2cc(C(=O)N3CCC(Nc4cccnn4)CC3)ccc21,108.7
6,O=C(O)C(F)(F)F.O=C(c1cscn1)N1CCC2(CN(Cc3nccs3)C2)C1,5.214
7,Cc1nc(CN(C)Cc2csc(-c3cccs3)n2)co1,-5.147
8,Cc1ccccc1Cc1nc(CSc2nnc(N)n2C2CC2)no1,8.42
9,CC(=O)NCCCNCc1ccc(Cl)c2cccnc12,-6.459
10,CCSCc1ccnc(NC(=O)C2CCOC2)c1 (centres undefined),20.8
11,CN(C)C(=O)COC[C@@]12CCC[C@@H]1CN(C1CCCC1)C2.O=C(O)C(F)(F)F,-10.47
12,COCCOCC(=O)NCCCOC1CCCc2ccccc21 (centres undefined),-58.49
13,Cc1ccc([C@@H]2CN(C(=O)c3ccoc3C)C[C@H]2NC(=O)C2CC2)cc1,-4.07
14,CCc1nc(CN2CCOC(CNc3cccnn3)C2)cs1 (centres undefined),75.15
15,CCN1C[C@H]2C3(CCN(C(C)=O)CC3)CC[C@@]2(C(=O)N(C)C)C1.O=C(O)C(F)(F)F,6.202
16,CCCc1nc(CNc2nc(C)nc3oc(C)nc23)cs1,-12.23
17,CCN(CCc1nccs1)C(=O)c1sccc1C,-15.07
18,O=C(C1CCOc2ccccc2C1)N1Cc2cnn(CCO)c2C1 (centres undefined),-2.46
19,O=C(C1CCC2(CCN(CC3CC3)CC2)O1)N1CCCC1.O=C(O)C(F)(F)F (centres undefined),-8.008
20,Cc1cc(C)n(CC2CCCN2C(=O)c2cccc3[nH]ncc23)n1 (centres undefined),-3.123
21,COCCO[C@H]1CCN(c2cc(OC)ncn2)[C@H]1Cc1cccnc1.O=C(O)C(F)(F)F,-7.888
22,CC(C)NC(=O)[C@H]1C[C@@H]2[C@@H](C1)OCCN2CC1CC1.O=C(O)C(F)(F)F,-2.648
23,CCOC(=O)[C@H]1[C@@H](O)C(=O)N(C)C12CCN(C(=O)OC)CC2,97.39
24,O=S1(=O)NC(c2ccnc(N3CCCCC3)n2)=Nc2ccccc21,89.99
